The target in assay [1] is Calcium and integrin-binding protein 1 (Homo sapiens) (UniProt Q99828). The assay can be described thus: Validation qHTS for Identification of Calcium Integrin Binding protein 1 (CIB1) Competitor (AID 1508618). Note: % is set by controls: 0 for no effect and ±100 for the full control effect. Particulars: CIB1-GST / FITC-alphaIIb peptide fluorescence polarization; series mostly up to 114 µM. In outline:
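CIB1-GST (1 uM final) incubated 15 min at room temperature with compounds (up to 114 uM), then FITC-labelled alphaIIb peptide (100 nM) added. FP read (Ex 480/Em 540) after 15 min, pH 7.4 buffer containing 5 mM CaCl2.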

Assay [2] shares this target. The assay can be described thus: Primary qHTS for Identification of Calcium Integrin Binding Protein 1 (CIB1) Competitor (AID 1508620).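 Note: GST tagged CIB1 binding a fluorescein labelled alphaIIb integrin peptide tracer; top concentration of the series differs between compounds; % is set by controls: 0 for no effect and ±100 for the full control effect.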 Particulars: CIB1-GST / FITC-alphaIIb peptide fluorescence polarization; series mostly up to 114 µM. In outline:
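CIB1-GST (1 uM final) and compound incubated 15 min at room temperature before adding FITC-alphaIIb peptide tracer (100 nM final). Competition for binding read by fluorescence polarization (ex 480, em 540) after another 15 min at room temperature.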
Background: In qHTS, concentration-response curves come from the screen itself.

Assay [3] concerns the target Cytochrome P450 2D6 (Homo sapiens) (UniProt P10635). The assay can be described thus: Cytochrome P450 family 2 subfamily D member 6 (CYP2D6) small molecule antagonists: luciferase biochemical (cell-free) qHTS assay (AID 1645840; active = well fitted curve in the direction sought with a large enough effect in the repeat runs; an effect the other way counts as inactive or inconclusive; note: nearly all actives have a fitted effect of over 55% in size; note: potency is the fitted concentration of half-maximal effect). To be noted: P450-Glo CYP2D6 enzyme, luciferin luminescence, 1 h; series mostly up to 57.4 µM. In outline: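 P450-Glo CYP2D6 system: proluciferin substrate converted by enzyme to luciferin, read by luminescence proportional to activity. Enzyme-substrate mix with compound 10 min at room temperature, then NADPH regeneration 1 h before detection reagent.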

In assay [4] the target is Cytochrome P450 2C9 (Homo sapiens) (UniProt P11712). The assay can be described thus: Cytochrome P450 family 2 subfamily C member 9 (CYP2C9) small molecule antagonists: luciferase biochemical (cell-free) qHTS assay (AID 1645842; active = well fitted curve in the direction sought with a large enough effect in the repeat runs; an effect the other way counts as inactive or inconclusive; note: nearly all actives have a fitted effect of over 55% in size; note: potency is the fitted concentration of half-maximal effect). Particulars: P450-Glo CYP2C9 enzyme assay, luciferin luminescence; series mostly up to 57.4 µM. In a few lines:
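P450-Glo CYP2C9 system: proluciferin substrate with enzyme in mix containing 0.4% BSA, 10 min at room temperature, then NADPH regeneration solution added and incubated 1 h at 37C. Detection reagent stopped reaction; luminescence read after 20 min as RLU.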

The next assay deals with Papain (Carica papaya) (UniProt P00784). The assay can be described thus: Primary qHTS assay for inhibitors of the protease papain (AID 1645873).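 Note: papain turnover of Z-FR-AMC read as the AMC fluorescence gain over 10 min; % is set by controls: 0 for no effect and ±100 for the full control effect.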 Particulars: papain Z-FR-AMC cleavage, AMC fluorescence; series mostly up to 49.8 µM.
A short description of assay [5]: Primary qHTS for small molecule stabilizers of the endoplasmic reticulum resident proteome: Secreted ER Calcium Modulated Protein (SERCaMP) assay (AID 1508630). Note: % is set by controls: 0 for no effect and ±100 for the full control effect. Particulars: SH-SY5Y GLuc-SERCaMP (Gaussia luciferase released on ER calcium loss) secretion, thapsigargin, luminescence; series mostly up to 38.4 µM. In outline: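 The SH-SY5Y reporter protocol was run at 3 concentrations up to 38.3 uM (primary) or 11 concentrations (follow-up): 16 h compound, 100 nM thapsigargin for 4 h, then extracellular luciferase luminescence.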

The nature of assay [6]: A High-Content qHTS Against Drug Library for the Identification of Small Molecules that Inhibit DYT1 Early Onset Primary Dystonia-Associated Cell Pathology (AID 1645839; calls by dose curve). To be noted: HEK293 Flp-In EGFP-delE TorsinA, punctate imaging, 48 h; series mostly up to 46.1 µM. In outline:
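High-content imaging quantified EGFP-TorsinA mislocalization in HEK293-derived cells inducibly expressing DYT1 mutant torsinA, after 48 h exposure to compound given together with tetracycline induction. Cell count served as a toxicity channel alongside %pathology.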

Assay [7] has as its target Rap guanine nucleotide exchange factor 3 (Homo sapiens) (UniProt O95398). Nature of the assay: Confirmatory qHTS for antagonist of cAMP-regulated guanine nucleotide exchange factor 3 (EPAC1) (AID 1645880).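 Note: plate controls were DMSO only for no effect and full effect of the ATA control for full effect; nearly all actives have a fitted effect of over 55% in size.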 To be noted: EPAC1 Rap1B-BODIPY-GDP exchange, fluorescence; series mostly up to 115 µM. In a few lines:
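Released BODIPY-GDP fluoresces less than Rap1-bound BODIPY-GDP; the signal is followed at 480/540 nm at 5-min intervals over 30 min, after 5 min at room temperature. Reactions contain 100 nM EPAC1, 250 nM RAP1B-BODIPY-GDP and 50 uM GDP; results are normalized to ATA and DMSO.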

Assay [8] shares this target. The assay can be described thus: Confirmatory qHTS for agonist of cAMP-regulated guanine nucleotide exchange factor 3 (EPAC1) (AID 1645881).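 Note: EPAC1 catalysed release of BODIPY-GDP from Rap1B seen as fluorescence loss; 100% = effect of cAMP agonist control; nearly all actives have a fitted effect of over 75% in size.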 To be noted: EPAC1 Rap1B BODIPY-GDP exchange fluorescence; series mostly up to 154 µM.
Assay [9] in a line: Primary qHTS for inhibitors of nuclear receptor binding SET domain protein 2 (NSD2) in an isogenic RCH-ACV NSD2 p.E1099K mutant (9B) (AID 1645876). Note: nearly all actives have a fitted effect of over 70% in size. Note: potency is the fitted concentration of half-maximal effect. To be noted: RCH-ACV NSD2 E1099K (9B) viability, CellTiter-Glo, 72 h; series mostly up to 44.9 µM.
Assay [10] can be described thus: Primary qHTS for inhibitors of nuclear receptor binding SET domain protein 2 (NSD2) in an RCH-ACV wild type WT cells (2C) (AID 1645877). Note: nearly all actives have a fitted effect of over 70% in size. Note: potency is the fitted concentration of half-maximal effect. To be noted: RCH-ACV (leukaemia line) NSD2 WT (2C) viability, CellTiter-Glo, 72 h; series mostly up to 44.9 µM.
Assay [11] is described as follows: Counterscreen qHTS for small molecule stabilizers of the endoplasmic reticulum resident proteome: GLuc-NoTag assay (AID 1508627).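 Note: SH-SY5Y cells given compound then 100 nM thapsigargin to empty ER calcium; 0% = thapsigargin alone and -100% = DMSO vehicle control.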 To be noted: Gaussia luciferase NoTag secretion counterscreen, luminescence, thapsigargin 100 nM for final 4 h; series mostly up to 76.4 µM. In a few lines: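 Counterscreen line: SH-SY5Y-GLuc-NoTag cells, treated with compound 19 hr before a 4 hr, 100 nM thapsigargin calcium depletion. Secreted Gaussia luciferase in the medium was measured by luminescence after coelenterazine was added (0.07x final), with cells unlysed.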

A short description of assay [12]: Confirmatory qHTS for small molecule stabilizers of the endoplasmic reticulum resident proteome: Secreted ER Calcium Modulated Protein (SERCaMP) assay (AID 1508628). Note: potency is the fitted concentration of half-maximal effect; nearly all actives have a fitted effect of over 40% in size. Particulars: SERCaMP secreted luciferase ER calcium/proteostasis reporter; series mostly up to 76.3 µM. In a few lines:
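GLuc-SERCaMP-expressing SH-SY5Y cells, pretreated 16 h with compound, are challenged with thapsigargin to empty ER calcium stores; after 4 h, coelenterazine is added directly to the medium and luminescence is imaged.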

In assay [13] the target is Rap guanine nucleotide exchange factor 4 (Homo sapiens) (UniProt Q8WZA2). Nature of the assay: Confirmatory qHTS for agonist of cAMP-regulated guanine nucleotide exchange factor 4 (EPAC2) (AID 1645884).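 Note: nucleotide exchange releases bodipy-GDP from Rap1 and this lowers its fluorescence; % is set by controls: 0 for no effect and ±100 for the full control effect; nearly all actives have a fitted effect of over 65% in size.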 To be noted: EPAC2 GEF activity, Rap1B-BODIPY-GDP fluorescence; series mostly up to 154 µM.
Assay [14] shares this target. The assay can be described thus: Confirmatory qHTS for antagonist of cAMP-regulated guanine nucleotide exchange factor 4 (EPAC2) (AID 1645885). Note: % is set by controls: 0 for no effect and ±100 for the full control effect; nearly all actives have a fitted effect of over 25% in size. Particulars: EPAC2 Rap1B-BODIPY-GDP exchange fluorescence, biochemical; series mostly up to 114 µM.
The target of assay [15] is Rap guanine nucleotide exchange factor 3 (Homo sapiens) (UniProt O95398). Nature of the assay: Counterscreen qHTS for antagonist of cAMP-regulated guanine nucleotide exchange factor 3 (EPAC1) (AID 1645888). Note: % of control where 0% means no effect. Particulars: Rap1B-BODIPY-GDP nucleotide exchange, fluorescence; series mostly up to 154 µM. In a few lines:
(§1)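 Rap1B-BODIPY-GDP 250 nM + GDP 50 uM; cpds 7-pt, final 9.74 nM–152 uM (activator mode) or from 7.32 nM upwards (inhibitor mode); RT; FI 480/540 nm at 5 and 30 min, then ± cAMP, reread.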

Assay [16] has the same target. The assay can be described thus: Counterscreen qHTS for agonist of cAMP-regulated guanine nucleotide exchange factor 3 (EPAC1) (AID 1645889). Note: % of control where 0% means no effect; nearly all actives have a fitted effect of over 40% in size. Particulars: EPAC1 Rap1B-BODIPY-GDP exchange, fluorescence; series mostly up to 154 µM. In a few lines:
as §1
(A counterscreen serves to expose hits that act by an unwanted route or on another target.)

Assay [17] can be described thus: Cell Viability qHTS for small molecule stabilizers of the endoplasmic reticulum resident proteome (AID 1508629). Particulars: cell viability counter-screen, 100 nM thapsigargin for final 4 h.

Inconclusive results are not listed. A number with no mark means an inactive call. Active and inactive are the calls of the source. Unless noted, calls come from the whole dose curve; as a rule, active = well fitted curve in the direction sought with a large enough effect; inconclusive = small, poorly fitted or top-dose-only effect, or another doubt; inactive = no such curve, though single readings can be large; an effect the other way counts as inactive or inconclusive.

Rap guanine nucleotide exchange factor 3 (Homo sapiens), sequence (O95398 whole entry, looked up): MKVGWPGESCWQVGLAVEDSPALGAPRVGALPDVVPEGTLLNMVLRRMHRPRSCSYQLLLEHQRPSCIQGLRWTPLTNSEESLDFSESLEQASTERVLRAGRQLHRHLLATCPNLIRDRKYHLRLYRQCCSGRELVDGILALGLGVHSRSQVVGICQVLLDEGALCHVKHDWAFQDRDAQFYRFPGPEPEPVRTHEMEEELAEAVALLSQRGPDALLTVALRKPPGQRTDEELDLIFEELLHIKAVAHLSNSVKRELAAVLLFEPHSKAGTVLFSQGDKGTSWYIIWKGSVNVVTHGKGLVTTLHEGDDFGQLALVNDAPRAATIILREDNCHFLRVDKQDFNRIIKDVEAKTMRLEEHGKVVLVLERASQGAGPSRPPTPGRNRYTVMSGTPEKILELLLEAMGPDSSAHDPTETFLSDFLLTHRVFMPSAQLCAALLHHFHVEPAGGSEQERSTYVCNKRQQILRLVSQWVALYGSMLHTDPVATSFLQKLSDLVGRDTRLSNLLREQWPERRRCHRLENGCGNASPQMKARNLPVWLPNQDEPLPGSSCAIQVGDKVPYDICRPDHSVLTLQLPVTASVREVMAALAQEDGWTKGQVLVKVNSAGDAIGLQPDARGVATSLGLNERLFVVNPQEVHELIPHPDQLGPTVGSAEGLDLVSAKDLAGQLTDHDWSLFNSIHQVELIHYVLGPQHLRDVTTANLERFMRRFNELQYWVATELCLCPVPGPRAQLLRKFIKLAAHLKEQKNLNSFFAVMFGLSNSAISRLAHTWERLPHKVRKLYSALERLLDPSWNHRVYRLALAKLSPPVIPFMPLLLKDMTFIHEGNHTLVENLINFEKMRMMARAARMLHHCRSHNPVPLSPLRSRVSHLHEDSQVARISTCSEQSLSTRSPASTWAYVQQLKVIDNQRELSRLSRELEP
Cytochrome P450 2D6 (Homo sapiens), sequence (P10635 whole entry, looked up): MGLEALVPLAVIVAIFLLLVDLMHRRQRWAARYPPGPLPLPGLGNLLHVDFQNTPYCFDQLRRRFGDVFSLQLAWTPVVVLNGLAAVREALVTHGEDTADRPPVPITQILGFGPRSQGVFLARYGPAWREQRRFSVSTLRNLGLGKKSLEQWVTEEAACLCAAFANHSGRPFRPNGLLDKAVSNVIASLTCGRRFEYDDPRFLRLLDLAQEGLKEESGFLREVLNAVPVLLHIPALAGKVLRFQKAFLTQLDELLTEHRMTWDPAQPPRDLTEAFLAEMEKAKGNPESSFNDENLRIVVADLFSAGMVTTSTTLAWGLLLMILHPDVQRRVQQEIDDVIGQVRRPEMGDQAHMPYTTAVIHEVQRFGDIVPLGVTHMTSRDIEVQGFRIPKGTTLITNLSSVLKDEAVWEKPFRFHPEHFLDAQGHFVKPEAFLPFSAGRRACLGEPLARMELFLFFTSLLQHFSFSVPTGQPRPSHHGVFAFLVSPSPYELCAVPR
Cytochrome P450 2C9 (Homo sapiens), sequence (P11712 whole entry, looked up): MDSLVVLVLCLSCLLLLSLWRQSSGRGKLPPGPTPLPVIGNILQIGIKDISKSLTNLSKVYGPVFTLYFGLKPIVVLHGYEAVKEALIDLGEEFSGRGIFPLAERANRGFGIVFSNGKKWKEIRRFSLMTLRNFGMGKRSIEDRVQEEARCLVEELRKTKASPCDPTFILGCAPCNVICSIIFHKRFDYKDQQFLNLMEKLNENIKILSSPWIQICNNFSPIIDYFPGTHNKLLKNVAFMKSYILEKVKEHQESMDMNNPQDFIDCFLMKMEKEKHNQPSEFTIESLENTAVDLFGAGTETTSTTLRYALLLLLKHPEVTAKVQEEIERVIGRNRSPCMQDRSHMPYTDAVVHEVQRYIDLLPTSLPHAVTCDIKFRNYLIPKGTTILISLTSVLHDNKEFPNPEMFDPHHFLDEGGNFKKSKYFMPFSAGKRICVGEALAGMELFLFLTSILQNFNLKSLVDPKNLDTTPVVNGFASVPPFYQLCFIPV
Rap guanine nucleotide exchange factor 4 (Homo sapiens), sequence (Q8WZA2 whole entry, looked up): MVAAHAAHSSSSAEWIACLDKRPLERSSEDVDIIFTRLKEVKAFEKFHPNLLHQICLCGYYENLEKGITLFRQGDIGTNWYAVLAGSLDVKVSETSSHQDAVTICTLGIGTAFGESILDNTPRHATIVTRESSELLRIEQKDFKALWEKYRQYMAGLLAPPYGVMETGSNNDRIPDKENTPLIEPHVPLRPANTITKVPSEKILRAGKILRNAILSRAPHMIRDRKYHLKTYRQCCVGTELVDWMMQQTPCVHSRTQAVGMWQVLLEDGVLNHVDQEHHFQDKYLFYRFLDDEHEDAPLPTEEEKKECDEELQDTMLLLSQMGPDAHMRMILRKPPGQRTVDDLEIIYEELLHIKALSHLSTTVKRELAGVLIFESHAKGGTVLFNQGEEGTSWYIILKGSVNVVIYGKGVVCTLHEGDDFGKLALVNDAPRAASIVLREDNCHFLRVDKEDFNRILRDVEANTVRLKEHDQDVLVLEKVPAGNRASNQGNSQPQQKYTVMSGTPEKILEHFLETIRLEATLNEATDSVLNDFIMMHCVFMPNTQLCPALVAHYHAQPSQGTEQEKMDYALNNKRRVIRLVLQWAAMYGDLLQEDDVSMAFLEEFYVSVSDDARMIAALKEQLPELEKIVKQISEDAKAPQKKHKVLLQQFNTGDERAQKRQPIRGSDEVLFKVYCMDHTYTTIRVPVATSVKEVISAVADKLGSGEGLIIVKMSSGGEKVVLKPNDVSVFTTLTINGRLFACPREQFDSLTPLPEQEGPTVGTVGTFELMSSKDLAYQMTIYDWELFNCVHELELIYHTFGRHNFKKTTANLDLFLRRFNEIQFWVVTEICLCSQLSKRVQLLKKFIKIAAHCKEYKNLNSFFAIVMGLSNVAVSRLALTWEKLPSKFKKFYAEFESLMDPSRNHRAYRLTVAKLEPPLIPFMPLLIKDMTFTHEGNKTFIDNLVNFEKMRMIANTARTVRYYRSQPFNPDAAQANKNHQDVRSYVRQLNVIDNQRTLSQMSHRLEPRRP
Papain (Carica papaya), sequence (P00784 whole entry, looked up): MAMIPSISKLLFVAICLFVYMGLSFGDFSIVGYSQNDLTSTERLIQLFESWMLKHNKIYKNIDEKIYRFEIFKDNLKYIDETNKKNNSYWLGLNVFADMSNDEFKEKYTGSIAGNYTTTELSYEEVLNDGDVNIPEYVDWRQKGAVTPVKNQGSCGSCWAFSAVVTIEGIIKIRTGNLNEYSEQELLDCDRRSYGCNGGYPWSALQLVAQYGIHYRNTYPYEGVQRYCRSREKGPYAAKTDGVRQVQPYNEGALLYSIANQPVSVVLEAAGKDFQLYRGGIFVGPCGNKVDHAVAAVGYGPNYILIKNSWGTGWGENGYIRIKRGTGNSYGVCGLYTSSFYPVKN
Calcium and integrin-binding protein 1 (Homo sapiens), sequence (Q99828 whole entry, looked up): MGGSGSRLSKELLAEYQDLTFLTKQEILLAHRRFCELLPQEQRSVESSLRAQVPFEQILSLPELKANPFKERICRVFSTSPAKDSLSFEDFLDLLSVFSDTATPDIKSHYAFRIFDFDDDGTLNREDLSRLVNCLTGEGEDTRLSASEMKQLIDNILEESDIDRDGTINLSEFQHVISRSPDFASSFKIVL

For the compound `CNCCC(Oc1ccccc1OC)c1ccccc1` (centres undefined), in assay [1], the outcome was inactive. The Potency result (in assay [2]; in [4]; in the assay with Papain (Carica papaya)) was “inactive” throughout. Moreover, the Potency in assay [3] is 1.74 µM (active).

With `CCOC(=O)C1=C(C)NC(C)=C(C(=O)OC)C1c1cccc([N+](=O)[O-])c1` (centres undefined), the Potency entry (in assay [2]; in assay [5]; in assay [6]; in the assay with Papain (Carica papaya); in assay [8]) was “inactive” throughout. In addition, the Potency in assay [3] is 13.8 µM (active); in [4], 0.436 µM (active). Besides, the result in [7] was inactive.

With `C[C@]12C=CC(=O)C=C1CC[C@H]1[C@@H]3C[C@@H](O)[C@](O)(C(=O)CO)[C@@]3(C)C[C@H](O)[C@@]12F`, the Potency entry (in [5]; in assay [6]; in [3]; in [4]; with Papain (Carica papaya); in assay [9]) was “inactive” each time. The Potency in assay [10] is 1.68 µM (active).

As to `CCn1nc(C(=O)O)c(=O)c2cc3c(cc21)OCO3`, the outcome in [1] was inactive. Besides, the Potency entry (in assay [2]; in assay [6]; with Papain (Carica papaya); in assay [9]; in assay [10]) was “inactive” throughout.

For the compound `CCN(CC)CCCN(c1ccccc1)C1Cc2ccccc2C1`, in assay [1], the result was inactive. Also, the Potency entry (in [11]; in assay [4]; in the assay with Papain (Carica papaya)) was “inactive” throughout. For the same compound, the results for the Potency in [12] and in assay [3] were 39.8 µM (active) and 0.0389 µM (active), respectively.

As to `COc1cc(Cc2cnc(N)nc2N)cc(OC)c1OC`, the result in assay [1], in assay [7], in [15] and in assay [16] was inactive. Besides, the Potency entry in [2], in assay [6], in assay [3], in assay [4], in [8] and in [13] was “inactive” in each case. Further, the Potency entry in assay [14] was “inactive”.

In the case of `OC(CCN1CCCCC1)(c1ccccc1)C1CCCCC1` (centres undefined), the Potency entry (in assay [11]; in assay [4]; in the assay with Papain (Carica papaya)) was “inactive” throughout. For the same compound, the Potency in assay [12] was 35.5 µM (active); in assay [3] it was 1.74 µM (active). Further, in assay [17], the max response was 13.7%.

For the compound `COCCCC/C(=N\OCCN)c1ccc(C(F)(F)F)cc1`, in assay [1], the outcome was inactive. The Potency entry (in assay [2]; with Papain (Carica papaya)) was “inactive” in each case. For the same compound, the Potency in assay [3] is 0.977 µM (active); in assay [4], 11 µM (active).

With `COC(=O)C1=C(C)NC(C)=C(C(=O)OCCN(C)Cc2ccccc2)C1c1cccc([N+](=O)[O-])c1` (centres undefined), the Potency entry (in assay [2]; with Papain (Carica papaya); in [8]; in assay [13]) was “inactive” throughout. The Potency in [10] is 23.7 µM (active).

Consider `CN(C)CCCN1c2ccccc2Sc2ccc(C(F)(F)F)cc21`, for which the Potency entry (in assay [5]; in [4]; with Papain (Carica papaya)) was “inactive” each time. In addition, the Potency in assay [3] was 0.0977 µM (active); in [9], 21.1 µM (active); in [10], 18.8 µM (active).

Turning to `CNCCCN1c2ccccc2CCc2ccccc21`, the outcome in [1] was inactive. The Potency result (in assay [2]; in assay [4]; with Papain (Carica papaya)) was “inactive” each time.

Values taken from PubChem BioAssay (NCATS).
